We go through 59 compounds from PubChem BioAssay AID485317 (Broad Institute, 2010).

In general, inhibition refers to the drop in the measured response relative to a control, in per cent.

Structures are written as SMILES. About 11,000 (3.8%) of roughly 290,000 compounds were called active. The full list was thinned out, with actives kept by preference. Unmarked numbers belong to inactive results.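 How the source made its calls: active means mean replicate inhibition above about 79%, with every replicate also reaching it (limit read from the data); inconclusive means only one of the two criteria met; inactive means mean below limit and not every replicate reaching it.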

FAD-linked sulfhydryl oxidase ALR (Homo sapiens), sequence (P55789 whole entry, looked up): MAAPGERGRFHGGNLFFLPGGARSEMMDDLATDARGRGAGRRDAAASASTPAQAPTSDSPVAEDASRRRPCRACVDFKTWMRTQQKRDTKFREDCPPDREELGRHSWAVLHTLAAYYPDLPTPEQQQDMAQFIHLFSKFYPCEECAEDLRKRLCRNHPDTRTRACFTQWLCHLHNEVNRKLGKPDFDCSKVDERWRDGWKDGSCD

The assay concerns the target FAD-linked sulfhydryl oxidase ALR (Homo sapiens) (UniProt P55789). The assay can be described thus: inhibitors of human ALR sulfhydryl oxidase, primary screen, biochemical, H2O2 detection, HRP-luminol luminescence, single point (AID 485317). Conditions: purified ALR, DTT oxidation, active compounds read high, concentration not given here.
Regarding `O=C(c1cc(-c2ccco2)nc2ccccc12)N(Cc1nnc(-c2ccc(Cl)cc2)o1)C1CC1`, the inhibition is 2.44%.

Regarding `O=C(COC(=O)CCOc1ccccc1)Nc1cc(S(=O)(=O)N2CCCCC2)ccc1Cl`, the inhibition is 4.02%.

For `CC(C)(C)OC(=O)NCCCCCNC(=O)c1[nH]cnc1C(=O)Nc1nccs1`, the inhibition was -6.55%.

On to `CCCOC(=O)Nc1sc2c(c1C(=O)OCC)CCC2`, for which the inhibition is 46.6%.

Regarding `CC(C)CN(C(=O)COC(=O)c1ccc2ccccc2c1)c1c(N)n(Cc2ccccc2)c(=O)[nH]c1=O`, the inhibition is 1.44%.

In the case of `Cc1ccccc1-c1n[nH]c(=S)n1C`, the inhibition is 93.4% (active).

Take `Cc1cc(N2CCN(c3ccccc3)CC2)nc(N2CCOCC2)n1`: the inhibition was 98.9% (active).

As for `Cc1ccc(CNS(=O)(=O)CCNC(=O)c2ccccc2)cc1`, the inhibition is 0.449%.

For `CCc1ccc(NC(=O)CSc2nnc(-c3cnccn3)n2Cc2ccco2)cc1`, the inhibition was 29.4%.

For the compound `CN(C)c1ccc(/C=N/NC(=O)c2ccc(Cn3cc(Br)cn3)o2)cc1`, the inhibition is 98.5% (active).

`CC(=O)O[C@H]1CC[C@@]2(C)[C@@H](CC[C@@H]3[C@@H]2CC[C@]2(C)[C@@H](C(C)(C)O)C[C@@H]32)C1`: the inhibition was -2.24%.

As for `O=C(NCCc1ccc(Cl)cc1)c1cccc(N2CCCC2=O)c1`, the inhibition was 2.63%.

For the compound `Cc1noc(C)c1NC(=O)Nc1cccc2c1O[C@H](CN(C)S(=O)(=O)c1c(C)noc1C)[C@@H](C)CN([C@H](C)CO)C2=O`, the inhibition is 1.87%.

Take `COc1ccccc1N1CCN(C(=O)c2c(-c3c(Cl)cccc3Cl)noc2C)CC1`: the inhibition is 15.3%.

In the case of `CC(NS(=O)(=O)c1ccc(OCC(=O)N2CCCC2)cc1)c1ccccc1` (centres undefined), the inhibition was -2.54%.

With `CCOc1ccc2oc(C(=O)N(CC)CC(=O)Nc3ccc(NC(C)=O)cc3)c(C)c2c1`, the inhibition was -6.04%.

For `CCCC(=O)OCC(=O)Nc1cc(Cl)ccc1[N+](=O)[O-]`, the inhibition was -5.98%.

On to `Cc1ccc(-c2nc(C)sc2CC(=O)OCC(=O)Nc2c(F)cccc2F)cc1`, for which the inhibition was -7.76%.

Turning to `COc1ccc(NC(=O)CN(C)C(=O)c2cc(-c3ccc(C)o3)nc3ccccc23)cc1`, the inhibition was -3.77%.

For the compound `COc1ccc(S(=O)(=O)N2CCOCC2)cc1NC(=O)Cc1c(F)cccc1Cl`, the inhibition is -4.89%.

As to `O=C(NNC(=O)C1CCC1)c1ccccc1`, the inhibition is -8.4%.

As for `CCc1noc(C)c1C(=O)Nc1nc(-c2ccccc2)cs1`, the inhibition was -1.08%.

On to `CC(C)(C)C(=O)OCc1nc(-c2ccc(O)c(O)c2)cs1`, for which the inhibition is 99.4% (active).

With `Cc1ccc2c(CSc3nncs3)cc(=O)oc2c1`, the inhibition was -0.57%.

For the compound `CC(=O)C1=C(O)C(=O)N(c2cccnc2)C1c1ccc([N+](=O)[O-])cc1` (centres undefined), the inhibition is 36.6%.

As for `CC(=O)Nc1ccc(NC(=O)CSc2ncnc3c2cnn3Cc2ccccc2)cc1`, the inhibition was -9.78%.

On to `CC1=NN(C(=O)c2ccc(Br)cc2)C(O)(c2ccccc2)C1` (centres undefined), for which the inhibition was 82.1% (active).

With `COc1ccc(-c2nn(-c3ccccc3)cc2/C=C2/SC(=S)N(CCCC(=O)O)C2=O)c(C)c1`, the inhibition is 3%.

For `Cc1ccc(NC(=O)Cc2nc(COC(=O)C(C)NS(=O)(=O)c3ccc(C)cc3)cs2)cc1` (centres undefined), the inhibition was 14%.

As for `CCCc1cc(=O)[nH]c(SCC(=O)c2c(N)n(CC(C)C)c(=O)n(C)c2=O)n1`, the inhibition is -1.46%.

With `C=CC[C@H](CC(=O)NCCO)C(=O)N[C@@H](COC(=O)[C@@H](CC=C)Cc1ccc(F)cc1)Cc1c[nH]c2ccccc12`, the inhibition is 6.65%.

As for `Cc1ccc(S(=O)(=O)NC2CCCCCC2)cc1`, the inhibition is -3.36%.

Regarding `CC1=NN(C(N)=S)C(=O)C1N=Nc1cc(Cl)ccc1Cl` (centres undefined), the inhibition was 34.1%.

As for `COC(=O)/C=C/C(=O)NCc1ccco1`, the inhibition is 79.8% (active).

As for `Nc1ccc(OCC(O)C[n+]2ccc(CCS(=O)(=O)[O-])cc2)cc1` (centres undefined), the inhibition is 98.1% (active).

As to `Cc1ccc(CN2CCN(c3ccccc3Cl)CC2)o1`, the inhibition is 2%.

As for `CN(CC(=O)Nc1ccc(Cl)c(C(F)(F)F)c1)C(=O)CCC(=O)c1ccccc1`, the inhibition was -3.88%.

For `COc1ccc(NCCc2ccccn2)cc1`, the inhibition was 99.8% (active).

As to `COc1ccc(N=Cc2c(O)[nH]c3ccccc23)cc1OC`, the inhibition was 99.3% (active).

Turning to `O=C(CSc1ncn[nH]1)Nc1ccc(Br)cc1Br`, the inhibition was -5.94%.

In the case of `COC(=O)c1ccc(CNC(=O)c2ccc(S(=O)(=O)N3CCCCCC3)cc2)cc1`, the inhibition is -5.09%.

`C/C(=N\NC(=O)c1cccnc1)c1ccc(-c2ccccc2)cc1`: the inhibition was -25.7%.

For `O=C(NCCCN1CCOCC1)c1ccccc1NS(=O)(=O)c1ccc(F)cc1`, the inhibition is -11.8%.

Consider `S=c1[nH]nc(CSCc2ccc(Cl)cc2Cl)n1-c1ccccc1`, for which the inhibition is 1.91%.

`CC(Oc1cccc(Cl)c1)C(=O)Nc1ccc(S(=O)(=O)Nc2ncccn2)cc1` (centres undefined): the inhibition was 7.5%.

Regarding `CNC(C)C#Cc1ccc2sc3cc(OC)c(OC)cc3c(=O)c2c1` (centres undefined), the inhibition is -24.4%.

In the case of `Cc1ccc(NC(=O)CSCC(=O)NC2CCCCC2)cc1`, the inhibition was -3.3%.

For the compound `CC(C#N)OC(=O)c1cccnc1SCC(=O)Nc1ccc2c(c1)OCO2` (centres undefined), the inhibition was -10.2%.

In the case of `CCNC(=S)N1CCN(S(=O)(=O)c2ccc(Cl)s2)CC1`, the inhibition was -2.01%.

On to `COc1ccc(C(=O)OC(C)C(=O)NC2CCCC2)cc1S(=O)(=O)N1CCOCC1` (centres undefined), for which the inhibition is 0.414%.

On to `Cc1ccc(CS(=O)(=O)c2ncc(Cl)c(C(=O)Nc3nnc(C)s3)n2)cc1`, for which the inhibition was 97.5% (active).

For `Cc1nnc(SCC(=O)N2CCOCC2)[nH]c1=O`, the inhibition was 3.8%.

Turning to `C=CC[C@@H](CC(=O)N[C@H](CO)Cc1ccccc1)C(=O)N[C@@H](COC(=O)[C@@H](CC=C)Cc1ccc(F)cc1)Cc1c[nH]c2ccccc12`, the inhibition is 10.3%.

With `Cc1ccc([C@@H]2CC=C(C(=O)O)[C@H](c3cccc(Cl)c3)N2S(=O)(=O)c2ccc(C)cc2)cc1`, the inhibition was 4.58%.

On to `CCCCNC(=O)N(O)C1N(/N=C/c2ccc(N(C)C)cc2)C(=S)SC1(C)C` (centres undefined), for which the inhibition is 98.8% (active).

On to `O=S(=O)(c1ccc(SCc2ccccc2)nc1)N1CCCCCC1`, for which the inhibition is -0.984%.

Turning to `Cc1ccccc1Nc1nc(-c2cccnc2)cs1`, the inhibition is 11.2%.

As for `CCOc1ccc(C(=O)CCC(=O)NC2=NCCS2)cc1`, the inhibition was 2.64%.

For the compound `Cc1cccc(C(=O)Nc2ccc3c(c2)C(=O)N(CC(C)C)C3=O)c1`, the inhibition is -20.8%.
